Screens as filed in PubChem.
Rows were chosen to be rich in hits. Some 3.5% of all compounds tested hit in one or more screens of this group.
FBW7 act: activators of human E3 ligase FBW7; Q969H0; AlphaScreen FBW7–phospho-cyclin E peptide binding, activator screen; normalized activity (activation), % at 26.1 µM; actives 0.13% (n = 650,000); in the data active = normalized activity above about 1.9%;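 also: purified mutant Fbw7 with reduced substrate affinity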
Target sequence (Q969H0 whole entry, looked up): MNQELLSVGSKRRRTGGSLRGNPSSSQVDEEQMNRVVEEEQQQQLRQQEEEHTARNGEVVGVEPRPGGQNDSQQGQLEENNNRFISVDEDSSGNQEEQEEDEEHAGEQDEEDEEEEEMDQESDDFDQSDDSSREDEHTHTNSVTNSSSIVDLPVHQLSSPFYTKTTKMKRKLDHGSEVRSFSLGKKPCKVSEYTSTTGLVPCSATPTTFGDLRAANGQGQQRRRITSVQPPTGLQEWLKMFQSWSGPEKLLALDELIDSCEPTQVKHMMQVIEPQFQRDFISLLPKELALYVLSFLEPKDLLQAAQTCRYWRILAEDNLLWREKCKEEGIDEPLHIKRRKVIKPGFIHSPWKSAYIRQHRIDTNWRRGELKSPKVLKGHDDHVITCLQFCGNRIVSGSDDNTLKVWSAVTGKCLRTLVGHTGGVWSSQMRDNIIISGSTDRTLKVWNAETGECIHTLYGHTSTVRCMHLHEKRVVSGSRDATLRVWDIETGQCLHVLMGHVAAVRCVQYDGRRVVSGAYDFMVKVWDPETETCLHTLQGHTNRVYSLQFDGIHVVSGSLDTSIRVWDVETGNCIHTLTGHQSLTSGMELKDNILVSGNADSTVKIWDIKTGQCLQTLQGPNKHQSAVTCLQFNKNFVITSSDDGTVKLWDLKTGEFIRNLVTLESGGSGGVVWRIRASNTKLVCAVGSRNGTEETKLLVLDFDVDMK
MITF primary: inhibitors of human MITF | AlphaScreen MITF homodimerization, bead proximity signal | inhibition, % at 2.6 µM | actives 0.91% (n = 650,000); in the data active = inhibition above about 50%;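 also: 0% = vehicle wells with protein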
TEAD-YAP inh: TEAD-YAP interaction inhibition; HEK-TIYL cells, TEAD-Gal4/YAP UAS-luciferase luminescence; inhibition, % at 9.12 µM; actives 1.4% (n = 640,000); in the data active = inhibition above about 32%;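 also: 0% = median of test compound wells and 100% = reference inhibitor wells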
GPR151 ag: activates the human receptor GPR151 | Q8TDV0 | actives 1% (n = 650,000) | PathHunter beta-arrestin GPR151 cells, luminescence | activation, % at 11.2 µM; in the data active = activation above about 4.9%;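 also: 0% = median of compound wells and 100% = cells with positive control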
Active calls of the source: *.

SMILES | FBW7 act | MITF primary | TEAD-YAP inh | GPR151 ag
CCn1nnnc1SCC(=O)Nc1cccc(NC(C)=O)c1 | 0 | -13 | -8 | 0
Cc1cccc(NC(=O)CSc2nc3cc4c(cc3cc2C#N)OCCO4)c1 | 0 | 3 | 57* | 0
CCc1nnc2n1N=C(c1ccc(Cl)c(Cl)c1)CS2 | 0 | -1 | -2 | 1
Cc1ccc(C)c(N2CCN(C(=O)c3ccc(S(=O)(=O)c4ccccc4Cl)c([N+](=O)[O-])c3)CC2)c1 | 0 | 5 | 8 | 2
CC(C)n1c(NCCN2CCOCC2)nc2c(Nc3ccccc3)ncnc21 | 0 | 3 | 41* | -4
CC(=O)Nc1ccccc1OS(=O)(=O)c1cc(Br)ccc1Br | 0 | 8 | 4 | -1
CC(=O)C1=C(c2ccccc2)S/C(=C2/C(=S)C(C)(C)Nc3ccc(C)cc32)S1 | 0 | 57* | 7 | 0
CCCC1N=C(c2cccc(OC)c2)CC(c2cc(Br)ccc2O)N1 (centres undefined) | 0 | 1 | 39* | 2
CCOC(=O)c1ccc(NC(=O)c2sc(N)c(C(=O)OCC)c2C)cc1 | 0 | -4 | 61* | 2
COc1ccc(OC)c(CN2CCN(S(=O)(=O)c3ccccc3)CC2)c1 | 0 | 14 | -4 | -1
CCOc1ccc(C2=NN3C(C2)c2cccc(OC)c2OC3c2ccc(F)c(F)c2)cc1 (centres undefined) | 1 | 6 | 14 | -2
O=c1[nH]c(/C=C\c2c(Cl)cccc2Cl)nc(O)c1[N+](=O)[O-] | 0 | 23 | -6 | 4
COc1ccccc1Cc1nc2cc(C)c(C)cc2[nH]c1=O | 0 | 7 | 7 | 1
NC(=O)c1ccc(-c2nc(NCc3cccnc3)c3ncn(-c4ccsc4)c3n2)cc1 | 0 | -1 | 51* | 0
CCOC(=O)c1ccc(NC(=O)/C(C#N)=C/c2ccc(C3CC3C)o2)cc1 (centres undefined) | 0 | 13 | 41* | 1
Cc1cc(C)nc(Oc2ccc(N)cc2)n1 | 1.9* | 16 | 52* | 0
O=c1cc2oc3cc(O)c(O)cc3c(-c3cccnc3)c-2cc1O | -1 | 100* | 5 | 1
CCN(CC)c1ccc(C(=O)Nc2cc(C(=O)N3CCOCC3)ccc2N2CC3CC(C2)c2cccc(=O)n2C3)cc1 (centres undefined) | 0 | -2 | 69* | 0
COc1cccc(/C=N/Nc2cccc3cccnc23)c1 | 0 | 15 | 44* | -4
CC(C)n1cnc2c(NC3CCN(Cc4ccccc4)CC3)nc(NCc3cccnc3)nc21 | 0 | 16 | 76* | -2
COc1ccc(CC(=O)N2CCC3(CC2)OCc2cc(Cl)ccc2O3)cc1OC | 0 | 1 | 61* | 1
Cc1ccccc1C(=O)NC(=S)Nc1nc2ccccc2s1 | 0 | 0 | 4 | 0
O=C(NC1c2ccccc2Oc2ccccc21)c1ccncc1 | 0 | 4 | -6 | -1
CC1=CC(C)(C)N2C(=O)C(=O)c3cc(OC(=O)C4CCCO4)cc1c32 (centres undefined) | 0 | 12 | 57* | 0
COc1cc(NC(=O)CSc2nc3[nH]ncc3c(=O)n2-c2ccc(Cl)c(C)c2)cc(OC)c1OC | 0 | -6 | 13 | -1
SMILES | FBW7 act | MITF primary | TEAD-YAP inh | GPR151 ag
O=C(CN1CC(=O)N2CCCC2C1=O)NCCc1ccccc1 (centres undefined) | 0 | -4 | 1 | -2
COc1cc(C(=S)N2CCOCC2)cc(OC)c1OC(=O)CCc1ccccc1 | 0 | -4 | -2 | 0
COC(=O)c1ccc(C)c(NS(=O)(=O)c2ccc(OC)cc2)c1 | 0 | 5 | 66* | -1
NC(=O)C1(N2CCCCC2)CCN(CC(=O)Nc2ccc(F)c(Cl)c2)CC1 | 0 | 5 | -6 | -1
O=C(Nc1ccc(S(=O)(=O)N2CCCCC2c2cccnc2)cc1)c1ccc(S(=O)(=O)N2CCCC2)cc1 (centres undefined) | 0 | 18 | 26 | 0
COC(=O)c1c(NC(=O)/C=C/C(=O)O)sc(C)c1-c1cc(C)ccc1C | 0 | 2 | 42* | 0
Cc1ccc(-c2cn3nc(C)c(C)nc3n2)cc1 | 0 | -3 | 46* | -5
COc1ccc(C2(C(=O)NC(C)c3nc(-c4cccnc4)n[nH]3)CC2)cc1 (centres undefined) | 0 | 9 | 51* | 0
O=C(COc1ccc(Cl)cc1[N+](=O)[O-])Nc1ccccc1 | 0 | -6 | 34* | -1
O=C(/C=C/Nc1ccc(I)cc1)c1cccs1 | 0 | 23 | 41* | 0
O=C(Oc1ccc(-c2ccccc2)cc1)c1cccnc1 | 0 | 17 | -4 | 3
